In PubChem BioAssay (NCATS):
Several values for one entry are separate records, joined by “and”; a condition that tells them apart may be missing. Equal values may be shown once. Results filed as inconclusive are left out. Activity calls are given as the source filed them. Unless noted, the call rests on the fitted dose curve; in most records, active means well fitted curve in the direction sought with a large enough effect; inconclusive means small, poorly fitted or top-dose-only effect, or another doubt; inactive means no such curve, though single readings can be large; an effect the other way counts as inactive or inconclusive.

Legend:
CAOV3 = test: Primary qHTS to identify gynecologic anti-cancer compounds using libraries of approved drugs and bioactive compounds (AID 1345084); details: Gynecologic cancer cell panel viability, ATPlite luminescence, 48 h; series mostly up to 57.5 µM; further: on the % scale 0 is the no-effect control and ±100 the full control effect; nearly all actives have a fitted effect of over 55% in size
Summary of the method: (§1)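 Cells, 1,000 per well, were allowed to settle for 16 h at 37 C before compound addition. Five concentrations were tested for 48 h, and viability was read by ATPlite luminescence after 15 min at room temperature.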

CASKI = test: as above; details: Gynecologic cancer cell panel viability, ATPlite luminescence, 48 h; series mostly up to 57.5 µM
Summary of the method: as §1

Es-2 = test: as above; details: Gynecologic cancer cell panel viability, ATPlite luminescence, 48 h; series mostly up to 57.5 µM
Summary of the method: as §1

HeLa = test: as above; details: Gynecologic cancer cell panel viability, ATPlite luminescence, 48 h; series mostly up to 57.5 µM
Summary of the method: as §1

Hek293T = test: as above; details: Gynecologic cancer cell panel viability, ATPlite luminescence, 48 h, control line for the selectivity index; series mostly up to 57.5 µM
Summary of the method: as §1

JEG-3 = test: as above; details: Gynecologic cancer cell panel viability, ATPlite luminescence, 48 h; series mostly up to 57.5 µM
Summary of the method: as §1

OV90 = test: as above; details: Gynecologic cancer cell panel viability, ATPlite luminescence, 48 h; series mostly up to 57.5 µM
Summary of the method: as §1

PA-1 = test: as above; details: Gynecologic cancer cell panel viability, ATPlite luminescence, 48 h; series mostly up to 57.5 µM
Summary of the method: as §1

SKOV3 = test: as above; details: Gynecologic cancer cell panel viability, ATPlite luminescence, 48 h; series mostly up to 57.5 µM
Summary of the method: as §1

Tov-21-G = test: as above; details: Gynecologic cancer cell panel viability, ATPlite luminescence, 48 h; series mostly up to 57.5 µM
Summary of the method: as §1

Tov112D = test: as above; details: Gynecologic cancer cell panel viability, ATPlite luminescence, 48 h; series mostly up to 57.5 µM
Summary of the method: as §1

astro = test: Drug repurposing screens with cells derived from glioblastoma tumor samples (AID 1345199); details: viability, ATP luminescence, 48 h; series mostly up to 45.9 µM; further: nearly all actives have a fitted effect of over 40% in size; further: potency means the concentration at half of the fitted maximal effect; on activity, negative = cell killing: on the % scale 0 is the no-effect control and ±100 the full control effect
Summary of the method: (§2)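 Primary testing used CD133+ neurospheres from four GBM patients, seven concentrations, 48 h exposure and ATP-based viability; confirmation added three slower-growing patient lines.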

[1] = as above; details: GBM patient neurospheres viability, ATP luminescence, 48 h
Summary of the method: as §2

[2] = molecular target: Nuclear receptor subfamily 1 group I member 2 (Rattus norvegicus) (UniProt Q9R1A7); test: qHTS assay for small molecule activators of the rat pregnane X receptor (rPXR) signaling pathway (AID 651751; call rule not given here; further: 0% is about no effect); details: rPXR reporter cells, luciferase (One-Glo), 24 h
[3] = qHTS assay for small molecule activators of the human pregnane X receptor (PXR) signaling pathway (AID 720659; call rule not given here; further: 0% is about no effect)
[4] = at 20 µM (top of the series), tumour line C
[5] = at 21.2 µM (top of the series), tumour line B
[6] = at 21.2 µM (top of the series), tumour line D
[7] = at 45.9 µM (top of the series), tumour line B
[8] = at 45.9 µM (top of the series), tumour line D
[9] = at 46.1 µM (top of the series), tumour line C

Chain of Nuclear receptor subfamily 1 group I member 2 (Rattus norvegicus) (Q9R1A7 whole entry, looked up): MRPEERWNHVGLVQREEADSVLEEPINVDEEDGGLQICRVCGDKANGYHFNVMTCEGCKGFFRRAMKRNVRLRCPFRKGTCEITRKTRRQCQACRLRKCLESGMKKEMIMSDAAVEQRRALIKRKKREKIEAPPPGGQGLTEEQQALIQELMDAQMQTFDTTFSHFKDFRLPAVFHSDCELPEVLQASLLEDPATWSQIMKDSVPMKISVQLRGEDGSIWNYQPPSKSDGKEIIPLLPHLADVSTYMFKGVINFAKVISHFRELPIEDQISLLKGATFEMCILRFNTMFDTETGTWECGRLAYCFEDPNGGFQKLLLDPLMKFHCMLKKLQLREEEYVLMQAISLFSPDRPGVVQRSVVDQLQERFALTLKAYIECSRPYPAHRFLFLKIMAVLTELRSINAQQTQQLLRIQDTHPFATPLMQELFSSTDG

Cc1c(OCC(F)(F)F)ccnc1CS(=O)c1nc2ccccc2[nH]1 (centres undefined)
inactive: Potency (CAOV3) | Potency (CASKI) | Potency (Es-2) | Potency (HeLa) | Potency (Hek293T) | Potency (JEG-3) | Potency (OV90) | Potency (PA-1) | Potency (SKOV3) | Potency (Tov-21-G) | Potency (Tov112D) | Potency (astro)

CN1C(C(=O)Nc2ccccn2)=C(O)c2sccc2S1(=O)=O
inactive: Potency (CAOV3) | Potency (CASKI) | Potency (Es-2) | Potency (HeLa) | Potency (Hek293T) | Potency (JEG-3) | Potency (OV90) | Potency (PA-1) | Potency (SKOV3) | Potency (Tov-21-G) | Potency (Tov112D) | activity, negative = cell killing [1, 4] 2.25% | activity, negative = cell killing [1, 5] -11.7% | activity, negative = cell killing [1, 6] -11.3% | Potency (astro)

Cc1ccc(C)c(OCCCC(C)(C)C(=O)O)c1
inactive: Potency (CAOV3) | Potency (CASKI) | Potency (Es-2) | Potency (HeLa) | Potency (Hek293T) | Potency (JEG-3) | Potency (OV90) | Potency (PA-1) | Potency (SKOV3) | Potency (Tov-21-G) | Potency (Tov112D) | activity, negative = cell killing [1, 7] -12.7% | activity, negative = cell killing [1, 8] -0.928% | activity, negative = cell killing ([1]; at 46 µM (top of the series), tumour line A) -17.6% | activity, negative = cell killing [1, 9] -8.64% | Potency (astro) | max response [2] -0.498% and -3.12%

Nc1cc(C(Cl)=C(Cl)Cl)c(S(N)(=O)=O)cc1S(N)(=O)=O
inactive: Potency (CAOV3) | Potency (CASKI) | Potency (Es-2) | Potency (HeLa) | Potency (Hek293T) | Potency (JEG-3) | Potency (OV90) | Potency (PA-1) | Potency (SKOV3) | Potency (Tov-21-G) | Potency (Tov112D) | activity, negative = cell killing [1, 4] -2.9% | activity, negative = cell killing [1, 5] -5.37% | activity, negative = cell killing [1, 6] -20.2% | activity, negative = cell killing ([1]; at 21.3 µM (top of the series), tumour line A) -22% | activity, negative = cell killing [1, 7] -15.5% | activity, negative = cell killing [1, 8] 2.04% | activity, negative = cell killing [1, 9] 10.7% | Potency (astro)

CC1(C)NC(=O)N(c2ccc([N+](=O)[O-])c(C(F)(F)F)c2)C1=O
inactive: Potency (CAOV3) | Potency (CASKI) | Potency (Es-2) | Potency (HeLa) | Potency (Hek293T) | Potency (JEG-3) | Potency (OV90) | Potency (PA-1) | Potency (SKOV3) | Potency (Tov-21-G) | Potency (Tov112D) | max response [2] -9.05% | outcome [3]

COc1ccc2cc([C@H](C)C(=O)O)ccc2c1
inactive: Potency (CAOV3) | Potency (CASKI) | Potency (Es-2) | Potency (HeLa) | Potency (Hek293T) | Potency (JEG-3) | Potency (OV90) | Potency (PA-1) | Potency (SKOV3) | Potency (Tov-21-G) | Potency (Tov112D) | activity, negative = cell killing [1, 4] -12.8% | activity, negative = cell killing [1, 5] -16.1% | activity, negative = cell killing [1, 6] -8.68% | Potency (astro)

COC(=O)N[C@H](C(=O)N[C@@H](Cc1ccccc1)[C@@H](O)CN(Cc1ccc(-c2ccccn2)cc1)NC(=O)[C@@H](NC(=O)OC)C(C)(C)C)C(C)(C)C
inactive: Potency (CAOV3) | Potency (CASKI) | Potency (Es-2) | Potency (HeLa) | Potency (Hek293T) | Potency (JEG-3) | Potency (OV90) | Potency (PA-1) | Potency (SKOV3) | Potency (Tov-21-G) | Potency (Tov112D) | activity, negative = cell killing [1, 7] -0.919% | activity, negative = cell killing [1, 8] -29.7% | activity, negative = cell killing [1, 9] 8.04% | Potency (astro)
active: Potency ([1]; tumour line A) 11.2 µM

COC(=O)C1=C(C)NC(C)=C(C(=O)OC(C)C)C1c1cccc2nonc12 (centres undefined)
inactive: Potency (CAOV3) | Potency (CASKI) | Potency (Es-2) | Potency (HeLa) | Potency (Hek293T) | Potency (JEG-3) | Potency (OV90) | Potency (PA-1) | Potency (SKOV3) | Potency (Tov-21-G) | Potency (Tov112D) | activity, negative = cell killing [1, 4] -16.7% | activity, negative = cell killing [1, 5] -11.5% | activity, negative = cell killing [1, 6] -1.17% | Potency (astro)

CC1Cc2ccccc2N1NC(=O)c1ccc(Cl)c(S(N)(=O)=O)c1 (centres undefined)
inactive: Potency (CAOV3) | Potency (CASKI) | Potency (Es-2) | Potency (HeLa) | Potency (Hek293T) | Potency (JEG-3) | Potency (OV90) | Potency (PA-1) | Potency (SKOV3) | Potency (Tov-21-G) | Potency (Tov112D) | activity, negative = cell killing [1, 4] 27.9% | activity, negative = cell killing [1, 5] -2.89% | activity, negative = cell killing [1, 6] 1.12% | activity, negative = cell killing [1, 7] 9.62% | activity, negative = cell killing [1, 8] -0.642% | activity, negative = cell killing [1, 9] 0.368% | Potency (astro)

c1cnc2cc3c(cc2n1)C1CNCC3C1
inactive: Potency (CAOV3) | Potency (CASKI) | Potency (Es-2) | Potency (HeLa) | Potency (Hek293T) | Potency (JEG-3) | Potency (OV90) | Potency (PA-1) | Potency (SKOV3) | Potency (Tov-21-G) | Potency (Tov112D) | activity, negative = cell killing ([1]; at 99.2 µM (top of the series), tumour line C) 7.09% | activity, negative = cell killing ([1]; at 108 µM (top of the series), tumour line A) -15.8% | activity, negative = cell killing ([1]; at 108 µM (top of the series), tumour line B) -8.07% | activity, negative = cell killing ([1]; at 108 µM (top of the series), tumour line D) -25.1% | Potency (astro)

N[C@@H](Cc1cc(I)c(Oc2cc(I)c(O)c(I)c2)c(I)c1)C(=O)O
inactive: Potency (CAOV3) | Potency (CASKI) | Potency (Es-2) | Potency (HeLa) | Potency (Hek293T) | Potency (JEG-3) | Potency (OV90) | Potency (PA-1) | Potency (SKOV3) | Potency (Tov-21-G) | Potency (Tov112D) | max response [2] 4.68%

CC1=C(C(=O)O)N2C(=O)[C@@H](NC(=O)[C@H](N)C3=CCC=CC3)[C@H]2SC1
inactive: Potency (CAOV3) | Potency (CASKI) | Potency (Es-2) | Potency (HeLa) | Potency (Hek293T) | Potency (JEG-3) | Potency (OV90) | Potency (PA-1) | Potency (SKOV3) | Potency (Tov-21-G) | Potency (Tov112D) | activity, negative = cell killing [1, 7] -8.4% | activity, negative = cell killing [1, 8] -14.2% | activity, negative = cell killing [1, 9] -3.66% | Potency (astro)

Cc1cccc(C)c1OCC(=O)N[C@@H](Cc1ccccc1)[C@@H](O)C[C@H](Cc1ccccc1)NC(=O)[C@H](C(C)C)N1CCCNC1=O
inactive: Potency (CAOV3) | Potency (CASKI) | Potency (Es-2) | Potency (HeLa) | Potency (Hek293T) | Potency (JEG-3) | Potency (OV90) | Potency (PA-1) | Potency (SKOV3) | Potency (Tov-21-G) | Potency (Tov112D) | activity, negative = cell killing [1, 7] -15.7% | activity, negative = cell killing [1, 8] -27.5% | activity, negative = cell killing [1, 9] -29% | Potency (astro)
active: Potency ([1]; tumour line A) 10 µM
